# From ChEMBL document CHEMBL3988442, “University of Dundee, Small-Polar-MMV Screening Library” (2021)
# Out of some 48,000 compounds screened, about 13,000 (27%) showed an effect of 50% or more. Some of the results follow.
# Test system: Wolbachia pipientis
# Assay: Anti-Wolbachia Cell-Based Screen
# Type: functional
# Design: scale not given: in the data most compounds retested in dose-response had high values
# Details: 5 µM
row,Compound,Percent Effect [%]
1,CCn1ncc2c1CCCC2NCc1csc(C(C)C)n1 (stereo not given),-1.873
2,CC(C(=O)N1CCc2ccccc2C1)N(C)Cc1cscn1 (stereo not given),-9.272
3,Cc1nc(CN(CCS(C)(=O)=O)C(C)C)cs1,-0.8172
4,CC(C)(C)CCN1CCN(c2snc(Cl)c2C#N)CC1,-4.564
5,CCc1nn(C)c(Cl)c1CN1CCN(c2nc(C(N)=O)cs2)CC1,12.42
6,FC1(F)CCN(Cc2ccccn2)CC12CCN(c1cnccn1)C2.O=C(O)C(F)(F)F.O=C(O)C(F)(F)F.O=C(O)C(F)(F)F (stereo not given),108
7,Cc1cc(N2CCCC(O)(CN(C)C)CC2)nc(-c2ccccc2)n1 (stereo not given),2.269
8,O=C(c1cc[nH]n1)N(Cc1cccc(O)c1)CC1CC1,-5.824
9,CCc1cc(C(=O)N2CCCC(c3cc(=O)nc4n3CCC4)C2)no1 (stereo not given),113.8
10,Cc1ncnc2c1CCN(C(=O)c1ccoc1)CC2,-3.432
11,COc1cccc(CN(C)Cc2nc3cc(C)ccc3[nH]2)c1O,1.617
12,CC(=O)c1cccc(OCCCC(=O)N(C)Cc2cccc(O)c2)c1,-0.5874
13,N#Cc1cccnc1N1CCCC(CO)(Cc2cccc(Cl)c2)C1 (stereo not given),-4.475
14,CNC(=O)[C@@H]1C[C@H](n2cc(-c3ccc(Cl)cc3)nn2)CN1,104.7
15,CC(C)C(=O)N1CC[C@@H]2[C@H](CC1)N(Cc1cccnc1)CCS2(=O)=O.O=C(O)C(F)(F)F.O=C(O)C(F)(F)F,86.93
16,CC(NC(=O)NC1CCN(Cc2ccncc2)CC1)c1cccc(F)c1 (stereo not given),10.76
17,CCc1nc(CN(C)C2CCN(CCCOc3ccccc3)C2)no1 (stereo not given),76.47
18,Cn1ncc(N2CCC(CNC(=O)[C@@H](N)c3ccccc3)CC2)cc1=O,-13.88
19,CCc1ccc2nc(C)cc(C(=O)NC3CCC(=O)N(C)C3)c2c1 (stereo not given),-60.56
20,CCS(=O)(=O)CC(=O)Nc1c(C)cnn1Cc1cc(F)ccc1F,-26.81
21,O=C(CCc1nnc2ccccn2c1=O)NCc1cccnc1,121.1
22,N#Cc1cn(CCCN2CCc3ccccc3C2)c(=O)[nH]c1=O,-8.057
23,CCC(CC)n1nc(C)cc1NC(=O)CC1CCOCC1,0.9076
24,Cc1nc(CN2CCCC(CCc3ccccc3C)C2)c[nH]1 (stereo not given),4.75

row,Compound,Percent Effect [%]
1,COc1ccccc1OC1CCN(C(=O)C2CCCN(C)C2)CC1 (stereo not given),-2.238
2,O=C(O)C1(Oc2cccc(F)c2)CCN(c2ccncc2)CC1,-29.88
3,O=C(NCC(O)(c1cccs1)C1CC1)NC1CCCCC1 (stereo not given),9.559
4,O=C(N[C@@H]1CCNC[C@H]1O)c1cc(F)cc(Cl)c1,0.509
5,Cc1ccc(-n2ncc(C(=O)NC3CC(C)(C)NC(C)(C)C3)c2N)cc1,174.2
6,O=C(Cc1ccsc1)NC1CCc2c(ccc(=O)n2CC2CC2)C1 (stereo not given),-22.09
7,CN(CC(=O)N1CCC(Cc2cccc(C(N)=O)c2)C1)C1CCCC1 (stereo not given),-18.46
8,Cc1ccc(CNC(=O)Nc2nnc(C3CC3)s2)n1C,-14.35
9,Cc1ncc2c(n1)C1(CCN(C(=O)C(C)C)CC1)OCC2.Cl,141.2
10,Cc1cccc(N2CC[C@H]3CO[C@H](CN(C)Cc4ccco4)[C@H]3C2)n1,108.5
11,Cc1nc(COC[C@H]2CC[C@H]3[C@H](CCN3c3ncccn3)O2)cs1.O=C(O)C(F)(F)F,-1.05
12,Cl.O=C(OCC1CCCN1)c1cccc(NC(=O)c2ccco2)c1 (stereo not given),-13.38
13,COCCN1CCC(NC(=O)C/C=C/c2ccc(C(C)C)cc2)CC1,-16.81
14,Cc1ccc(C(=O)NCCCn2cncn2)c(=O)[nH]1,0.33
15,Cc1nn(C)c(Cl)c1C1CCCN1C(=O)CCNc1ncccn1 (stereo not given),95.62
16,CN(C)C(=O)CNS(=O)(=O)c1cc(Br)ccc1F,0.0286
17,CCc1nc(N)nc(NCCC(=O)N2CCCC2)c1C,9.291
18,CC1(C)[C@H]2CC=C(CN3CCCn4nc(C(=O)O)cc4C3)[C@@H]1C2,-7.582
19,CCN(CC)c1ncc(CNCC2CCCn3ccnc32)s1 (stereo not given),9.152
20,CC(NC(=O)C1(NC(=O)c2ccc3[nH]ncc3c2)CCCC1)C1CC1 (stereo not given),-1.4
21,Cc1cc(C[S+]([O-])CC(=O)NCc2cccc(Cl)c2)no1 (stereo not given),98
22,Cc1cc(CNC(=O)COc2ccccc2F)c(C)o1,7.15
23,COc1ccc(-c2cc(C3CCCCCN3S(=O)(=O)N(C)C)on2)cc1 (stereo not given),-9.2
24,COc1ccc(CNC(=O)NCc2cc(C)oc2C)cc1,2.864

row,Compound,Percent Effect [%]
1,CC(C)N(CCS(C)(=O)=O)Cc1csc(Cc2ccc(Cl)cc2)n1,-7.743
2,CCC(OC)C(=O)N1CCC2(CC1)c1nc[nH]c1CCN2S(C)(=O)=O (stereo not given),-9.741
3,Cc1c[nH]nc1C1CCN(C(=O)C2CCC2)CC1,187.6
4,CCS(=O)(=O)N1CCC(C(=O)NC(Cc2ccsc2)c2nccs2)CC1 (stereo not given),102.7
5,Cc1nc2c(c(NCCc3nc4c(s3)CCCC4)n1)CCNCC2,7.698
6,Cc1ccccc1OCC(O)C(=O)N1CCC2(CC1)CN(C)C(=O)O2 (stereo not given),-0.4396
7,Cc1n[nH]c(C)c1CNCC(O)c1ccc(F)c(F)c1 (stereo not given),-7.93
8,Cn1ncc2ccc(C3CCCN(Cc4cccs4)C3)nc21 (stereo not given),161.9
9,O=C(O)C1c2nc[nH]c2CCN1CC(c1ccccc1)c1ccccc1 (stereo not given),-19.87
10,Cc1ccc(CCN[C@@H]2c3ccccc3C3(CCNCC3)[C@H]2O)s1,-1.865
11,CCOc1ccc(C(=O)NCCCNc2ncccn2)cc1,-0.3981
12,CC(C)(CNC(=O)c1ccco1)CNC(=O)c1ccco1,-33.3
13,O=C(c1cc[nH]n1)N1CCc2ncnc(N3CCSCC3)c2CC1,19.12
14,Cc1nc(CCCNC(=O)C2CC(=O)N(C3CCCC3)C2)sc1C (stereo not given),-46.61
15,Cn1ccc(-c2cc(C(=O)N3CCC(C(N)=O)CC3)c3ccccn23)n1,110.4
16,O=C(c1ccccc1O)N1CCn2c(nnc2C(F)(F)F)C1,-8.527
17,Cc1cnc(NCc2cnn(C)c2)nc1-c1cnn(C)c1,107.4
18,OC1(Cn2ccc3ncccc32)CCN(Cc2cccnc2)CC1,93.84
19,CC(C#N)(NC(=O)Cn1cc(I)cn1)C1CC1 (stereo not given),6.618
20,OCCOc1cc(F)ccc1NCc1nc(-c2ccoc2)no1,-6.724
21,COCCn1cc2c(n1)C(CNCc1ccco1)OCC2.O=C(O)C(F)(F)F.O=C(O)C(F)(F)F (stereo not given),3.436
22,C1CC(CN2C[C@@H]3C[C@@H](c4nnc(C5CC5)o4)O[C@@H]3C2)C1,108.7
23,COc1cc(C(C)=O)ccc1OCCNCc1ccco1.Cl,-30.68
24,O=c1n(CCSCc2ccccc2Cl)nc2ccccn12,6.647

row,Compound,Percent Effect [%]
1,COc1ccc(NC(=O)CCC2CCCN(Cc3ncon3)C2)cc1Cl (stereo not given),9.109
2,O=C(NC1CC1)N1CCc2ccc(=O)n(Cc3cccnc3)c2CC1.O=C(O)C(F)(F)F,-14.38
3,Cc1ncc(-c2ccnc(N3CCN(C)CC3)n2)c(-c2cccnc2)n1,-5.726
4,CN(C)CCN(C)S(=O)(=O)CC1CCOCC1,3.137
5,CN1CCO[C@@H]2CN(C(=O)NCc3ccccc3)CC[C@@H]2C1.O=C(O)C(F)(F)F,100.3
6,c1nc(N2CCCCC2Cn2cncn2)c2sccc2n1 (stereo not given),0.3831
7,COC(=O)NCCC(=O)NCC1(c2cccc(Cl)c2)CC1,6.503
8,Cc1nc(CN2C[C@@H](NS(=O)(=O)N(C)C)[C@H](C(C)C)C2)cs1,-0.9733
9,CO[C@@H]1CCN(Cc2ccoc2)[C@H]1Cc1ccccc1.O=C(O)C(F)(F)F,118.7
10,N#Cc1cccc(N2CCCC3(C2)CN(c2ncccn2)CCO3)n1.O=C(O)C(F)(F)F (stereo not given),-0.7909
11,COc1ccccc1CN(C)c1nccc(-c2cn(C)nc2C)n1,-7.113
12,CCCS(=O)(=O)NCc1cccnc1Oc1ccc(C)c(F)c1F,-1.189
13,CS(=O)(=O)N1CCO[C@@H]2CN(Cc3ccc(F)cc3)C[C@@H]2C1,-1.129
14,COc1cccc(CNC(=O)c2cccnc2SC(C)C)c1,92.51
15,COc1ccccc1C1(CNc2nnc(C)c(C)c2C#N)CCCC1,-5.07
16,COCC1CC2(CCN(CC3CC3)CC2)CN1c1ncccn1.O=C(O)C(F)(F)F.O=C(O)C(F)(F)F (stereo not given),9.926
17,Cc1nc(CN(C)C2CCN(CCc3ccccn3)C2)no1 (stereo not given),113.1
18,COc1cc(C(=O)NS(=O)(=O)c2cccc(C#N)c2)ccc1C,0.1033
19,CCN1C(=O)CCC12CCCN(Cc1ccc(F)cc1)CC2.O=C(O)C(F)(F)F (stereo not given),86.81
20,Cc1cc(-n2cncn2)n2ncnc2n1,116
21,COc1cc(C(=O)NS(=O)(=O)c2ccc(C#N)cc2)ccc1C,127.1
22,CCCN1CC2(CCN(C)CC2)CC1C(=O)NCc1cc(C)nn1C (stereo not given),6.557
23,CCCn1ccc2cc(NC(=O)CC3CCCO3)ccc21 (stereo not given),3.072
